Data: PubChem BioAssay AID1347120 (National Center for Advancing Translational Sciences (NCATS), 2019)
Hit rate of the full screen: of about 390,000 compounds, about 930 (0.24%) were called active. Another 5% or so got no clear call; they are omitted. This is one part of a sample in which actives are shown more often than they occur. A number with no mark means an inactive call. Calls come from the whole dose curve; as a rule, active = well fitted activation curve with a large enough effect; inconclusive = small, poorly fitted or top-dose-only effect; inactive = no such curve, though single readings can be large or run the other way.

experiment: qHTS for Suppressors of FUS Proteinopathy: Primary screen using FUS-linked yeast assay; note: nearly all actives have a fitted effect of over 55% in size;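 for growth rescue (activation): plate controls were DMSO vehicle for no effect and reference control for full effect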; settings: S. cerevisiae FUS-expressing, OD600, 24 h; Potency: growth rescue; series mostly up to 76.6 µM; growth rescue (activation): at the top concentration
Description: Several widespread neurodegenerative diseases, including Alzheimer disease, Huntington disease, Frontotemporal Lobar Degeneration (FTLD) and Amyotrophic Lateral Sclerosis (ALS), share a common pathological feature, namely accumulation of specific protein aggregates in diseased tissue. These diseases which is associated with protein misfolding (proteinopathies) have become increasingly problematic as the population ages and life expectancies are extended. Most proteinopathies are currently incurable, a situation confounded by the fact that the basis of neurodegeneration is generally poorly understood. There exists urgent and significant need to find therapeutics that can inhibit the toxicity associated with protein aggregation. A novel approach to understand the underlying mechanisms of neurodegenerative diseases has recently emerged in which the disease conditions are modeled in the yeast (Saccharomyces cerevisiae), a tractable eukaryotic organism with conserved protein quality control mechanisms. Yeast offers quick and reliable genetic manipulations and can be easily tailored to high-throughput screening (HTS).
For this project, a yeast model of the FUS proteinopathies (a spectrum of neurodegenerative diseases that include ALS and a subtype of FTLD) was generated and employed. The cytoplasmic accumulation of the DNA/RNA-binding protein FUS (also known as TLS) is causative to both familial and sporadic forms of ALS and FTLD. This yeast model recapitulates neuronal pathology by showing severe cytotoxicity associated with cytoplasmic accumulation of FUS aggregates and a specific interaction between FUS and TDP-43, another ALS-associated protein. […] Specifically, the cellular accumulation of misfolded FUS that disrupts RNA homeostasis in both yeast and higher eukaryotes. This model was validated to be suitable for quantitative HTS (qHTS) use for finding genetic or chemical factors that restore growth. […] Identified compounds that inhibits FUS-yeast toxicity is flagged, re-acquired, and validated for further investigation and optimization.
NIH Chemical Genomics Center [NCGC]
NIH Molecular Libraries Probe Production Centers Network [MLPCN]
Assay Submitter (PI): Frank Shewmaker PhD, Uniformed Services University of the Health Sciences
Compound CP55940 was used as the positive control. Column 1 was treated with CP55940 titration from 92uM (final concentration, 1:2 dilution), while Column 2 was treated with top dose 92uM. Columns 3 and 4 were treated with DMSO only as negative control to assess background and noise signal.
Four hundred fifty microliter of cultured yeast (in 20mL rich medium) provided by Dr. Shewmaker lab was incubated at 30C at 99% humidity for 3hr. The culture was then spun down at 4000rpm for 5min and the cell pellet was resuspended in 2mL of Sdmin Media + ALU(330) + 2.5% Raffinose. One hundred microliter of the suspension was added to 900uL of water and OD of the solution was obtained. Twenty mL of responding medium (provided by Shewmaker lab) + 2.5% raffinose was added to ensure cell density of 0.1; the solution was incubated overnight. Working cell solution (FUS-yeast in Sdmi + Sdmi + 1X ALU + 2% galactose media) was prepared (final OD at 0.005) and 3uL was dispensed in a 1536-well Aurora high based clear bottom assay plates. Controls and library compounds (at various final concentrations from 40uM to 0.32uM) were added using a 1536-well pin array using the Kalypsys pin-tool. The plates were then incubated for 24hrs in a cell-culture incubator (30C; 99% humidity). Absorbance at 600nm was then read using the PerkinElmer ViewLux plate reader.
Potency is the fitted concentration of half-maximal effect.

Compound	growth rescue (activation) [%]	Potency
Cc1cccc(NC(=O)CSc2nnc(CNC(=O)c3cccc(C)c3)n2-c2ccccc2)c1	8.61	–
CCCn1c(C)cc(/C=C(\C#N)C(=O)OCC(=O)Nc2cc(OC)c(OC)c(OC)c2)c1C	23.6	–
Cc1ccc2[nH]c(=O)c(CN(CC3COCCO3)C(=O)Nc3ccccc3C)cc2c1 (stereo not given)	-6.95	–
CCOc1cccc2sc(N3CCN(C(=O)C4CC4)CC3)nc12	4.39	–
Cc1cccc(CSc2nc3ccncc3n2CC(=O)N(C)C2CCCCC2)c1	11.2	–
COc1cccc(CNC(=O)CSc2c3c(nc4cc(Cl)ccc24)CCCC3)c1	-8.26	–
Cc1c(NC(=O)Cc2ccccc2)cccc1-c1nc2cccnc2s1	24	–
COc1ccc(NC(=O)NC(C)c2c(-n3cccc3)sc(C)c2C)cc1OC (stereo not given)	42.7	–
N#C/C(=C\c1cccc(F)c1)c1nc(-c2cc3c(ccc4ccccc43)oc2=O)cs1	-1.96	–
CC1CCC(N2CC(=O)N(CCC3=CCCCC3)C(c3ccc(F)cc3)C2=O)CC1 (stereo not given)	20.9	–
CCCCn1c(N)c(N(CCC(C)C)C(=O)COC(=O)c2ccc(CC)cc2)c(=O)[nH]c1=O	35.6	–
O=C(COc1ccccc1Cl)Nc1ccc2nc(SCC(=O)N3CCCC3)sc2c1	12.6	–
COc1ccc(-c2cn3c(n2)sc2cc(C(=O)Nc4ccc(F)cc4)ccc23)cc1	0.0987	–
CC(C)(C)c1ccc(S(=O)(=O)Nc2ccc(O)c(Sc3nc4ccccc4s3)c2)cc1	9.07	–
CCN1C(=O)[C@H]2[C@@H](c3ccc(-c4ccc(F)cc4)cc3)N[C@@](Cc3ccccc3)(C(=O)OC)[C@H]2C1=O	–	11.2 µM (active)
CCOC(=O)C1=C(C)Nc2sc(C(=O)c3ccc(Br)cc3)c(N)c2C1c1ccc(C(=O)OC)cc1 (stereo not given)	–	31.6 µM (active)
O=C(CCS(=O)(=O)c1cc(Br)cc2c1N(C(=O)C1CC1)CC2)Nc1ccc(Br)cc1F	-0.121	–
CC(C)(C)c1ccc(C(=O)Nc2ccc3c(c2)CCCN3C(=O)c2cccs2)cc1	41.4	–
CCCCCN(C(=O)CCC(=O)OCC(=O)NCc1ccc(OC)cc1)c1c(N)n(CCCC)c(=O)[nH]c1=O	40.8	–
CCN(C(=O)CSc1nnc(C)n2c1cc1occc12)c1ccccc1	22.4	–
COc1ccc(N2CCN(S(=O)(=O)c3ccc4c(c3)NC(=O)C(C)C(=O)N4)CC2)cc1 (stereo not given)	5.53	–
O=C(CSc1nccn1-c1ccc(F)cc1)Nc1cccc2ccccc12	12.2	–
CC1C(=O)Nc2ccc(S(=O)(=O)N3CCN(c4ccccc4F)CC3)cc2NC1=O (stereo not given)	-20	–

Compound	growth rescue (activation) [%]	Potency
CON(C)S(=O)(=O)c1ccc2c(c1)NC(=O)C1CCCN21 (stereo not given)	–	28.2 µM (active)
CCN1C(=O)[C@H]2[C@@H](c3ccc(-c4ccc(OC)cc4)cc3)N[C@@](Cc3ccccc3)(C(=O)OC)[C@H]2C1=O	-1.62	–
CCOc1ccc(C(=O)Nc2ccc3nc4c(c(Nc5ccccc5OC)c3c2)CCCC4)cc1	36.6	–
CC(=O)c1cccc(Nc2ccc3cc(S(=O)(=O)N4CCC(C)CC4)ccc3n2)c1	-8.08	–
CCCn1c(C)cc(/C=C(\C#N)C(=O)OCC(=O)N(C)c2c(N)n(Cc3ccccc3)c(=O)[nH]c2=O)c1C	–	25.1 µM (active)
Cc1c(Cl)cccc1NC(=O)Cn1cc(C(=O)c2cccs2)c2ccccc21	-1.82	–
CCc1ccc(CN(Cc2ccco2)C(=O)COc2ccc(Cl)c(C)c2)cc1	30.5	–
CCN1C(=O)[C@H]2[C@@H](c3ccc(SC4CCCCC4)c(OC)c3)N[C@@](Cc3ccccc3)(C(=O)OC)[C@H]2C1=O	26.7	–
Cc1cccc(NC(=O)c2ccc(F)c(S(=O)(=O)N(C)C3CCCCC3)c2)c1	35.4	–
C#CCOCCOCCOCCNc1nc(N2CCN(C(=O)C([C@@H](C)CC)n3cc(C(N)COC(=O)C(F)(F)F)nn3)CC2)nc(N2CCN(C(=O)[C@H](CCCCN)n3cc(C(N)CC(C)C)nn3)CC2)n1 (stereo not given in full)	29.1	–
CCCCOc1ccc(C(=O)N2CC(=O)Nc3ccc(Br)cc3C2c2ccc(F)cc2)cc1 (stereo not given)	41.7	–
O=C(Nc1c(C(=O)N2CCN(c3ccc(F)cc3)CC2)oc2ccccc12)c1ccco1	38.7	–
COc1ccc(-c2cc(-c3nc(-c4cc(OC)c(OC)c(OC)c4)no3)[nH]n2)c(OC)c1	17.9	–
O=C(CSc1nc2nccnc2c(=O)n1CCc1c[nH]c2ccccc12)Nc1ccccc1F	-9.63	–
C#CCOCCOCCOCCNc1nc(N2CCN(C(=O)CCCCCCCCCCNC(=O)[C@H](CCCCN)n3cc(C)nn3)CC2)nc(N2CCN(C(=O)CCCCCCCCCCNC(=O)[C@H](CO)n3cc(CCCSC)nn3)CC2)n1	–	11.2 µM (active)
CCN(Cc1ccccc1)S(=O)(=O)c1ccc2c(c1)CCCN2C(C)=O	17.6	–
Cc1ccc(NC(=O)c2cc(S(=O)(=O)NCCC3=CCCCC3)ccc2F)cc1C	15.8	–
COc1ccc(C2C(=O)N(C3CCCCCC3)CC(=O)N2CCc2ccc(Cl)cc2)cc1OC (stereo not given)	21.5	–
Cc1onc(-c2ccc(F)cc2F)c1C(=O)Nc1cccc(C(F)(F)F)c1	8.05	–
CCN(c1ccc2c(c1)OCO2)S(=O)(=O)c1cc(Br)cc2c1N(C(=O)C1CC1)CC2	–	17.8 µM (active)
CCN(CCCNC(=O)c1cc2c(=O)n(CC)c3ccccc3c2s1)Cc1ccccc1	6.37	–
Cc1oc2ccc(O)c(CN3CCC(C)CC3)c2c1C(=O)Nc1ccccc1	0.0169	–
